In PubChem BioAssay AID1259417 (TB Discovery Research, Infectious Disease Research Institute, 2018):
The campaign covered roughly 1,100 compounds. About 760 (69%) were called active. How the calls were made is not given here. So high a share suggests a set chosen from earlier hits. Some of the results follow.

Experiment: M. tuberculosis growth inhibition, HTS (AID 1259417);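 further: bacteria grown with compound for 5 days at 37 °C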
Settings: stronger effect = higher value, concentration not given here
[1] = M. tuberculosis DsRed fluorescence growth inhibition
[2] = M. tuberculosis growth inhibition

Row | SMILES | inhibition [1] | inhibition [2] [%]
1 | O=C1NC(=NN=Cc2ccccc2O)SC1Cc1ccc(F)cc1 (configuration not stated) | 99.2% (active) | 98.8
2 | Oc1ccc(CNc2ccccc2O)cc1 | 98.3% (active) | 97.3
3 | O=C1C(Cl)=C(Nc2ccccc2O)C(=O)N1c1ccccc1 | 96% (active) | 94.9
4 | Nc1nnc(Sc2ncccc2[N+](=O)[O-])s1 | 98.8% (active) | 98.6
5 | COc1ccc(Cc2nnc(SCC(=O)NCCc3ccccc3)o2)cc1 | 98% (active) | 96.2
6 | COC(=O)COc1ccc(NC(=O)c2ccccc2Br)cc1 | 76.3% (active) | 91.1
7 | Cc1ccc(-c2nnc(NC(=O)c3c(F)cccc3F)o2)c(C)c1 | 2.49% (inactive) | -10.3
8 | CSc1nsc(SCC(=O)Nc2ccc(OC(C)=O)cc2)n1 | 8.33% (inactive) | 24.6
9 | COc1ccccc1C(=O)Nc1nnc(-c2cc(C)ccc2C)o1 | -3.37% (inactive) | -7.24
10 | N#CCCN(Cc1ccccc1)C(=S)NC(=O)c1ccccc1 | -2.05% (inactive) | 0.14
11 | CN(C)c1ccc(Nc2nc(-c3ccccn3)cs2)cc1 | 54.1% (active) | 38.2
12 | Cc1ccc([N+](=O)[O-])cc1NC(=O)CN(C(=O)c1ccccc1Cl)C1CCCCC1 | 75.1% (active) | 49.8
13 | COc1ccc2c(c1)CCC1Sc3ccccc3N=C21 (configuration not stated) | 1.21% (inactive) | 17
14 | COC(=O)CSc1nc(N2CCCCC2)c2c(c1C#N)CCCC2 | 26.1% (active) | 78.9
15 | Cc1cc(C2N=C(N)Nc3nc4ccccc4n32)c(C)n1-c1ccccc1Cl (configuration not stated) | -7.08% (inactive) | -25.2
16 | Cc1cccc(C(=O)Nc2nc3ccccc3[nH]2)c1 | 36.9% (active) | 35.3
17 | S=C(NCc1ccc(Cl)cc1)N1CCN(CC=Cc2ccccc2)CC1 | 5.55% (inactive) | -11
18 | CSc1cccc(-c2nnc(NC(=O)c3ccc([N+](=O)[O-])s3)o2)c1 | 13% (active) | 56.8
19 | COc1ccccc1OC(=O)c1sc2ccccc2c1Cl | 17.3% (active) | 53
20 | OC(COCCC12CC3CC(CC(C3)C1)C2)CN1CCc2ccccc2C1 (configuration not stated) | 1.19% (inactive) | 10.3
21 | CCOc1cc(C(=O)ON=C(N)Cc2ccc(Cl)cc2Cl)cc(OCC)c1OCC | 4.39% (inactive) | -6.22
22 | CCCc1cc(-c2nc(-c3ccc(Br)cc3)cs2)ccn1 | 98.5% (active) | 100
23 | CSc1ccc(C(=O)C2CCCN(Cc3cc4ccccc4[nH]3)C2)cc1 (configuration not stated) | 4.22% (inactive) | -24.7

Row | SMILES | inhibition [1] | inhibition [2] [%]
24 | CC(=O)Nc1nc2ccccc2n1Cc1ccccc1 | 81.5% (active) | 85.5
25 | CCN(CC)c1ccc(NC(=O)c2cnccn2)cc1 | 92.1% (active) | 96.5
26 | O=C1C(Cl)=C(Nc2ccccc2O)C(=O)N1c1ccc(Cl)c(Cl)c1 | 95.4% (active) | 94.6
27 | Cc1ccccc1C(=O)Nc1nnc(-c2ccco2)o1 | 47.6% (active) | 71.5
28 | COc1ccc(-c2nsc(SCC(=O)NCc3ccco3)n2)cc1 | 93.1% (active) | 66.6
29 | Cc1cc(NC(=O)CSc2nnc(Cc3ccccc3)o2)no1 | -2.93% (inactive) | 6.89
30 | O=C(/C=C/c1cccc([N+](=O)[O-])c1)c1cccs1 | 94.6% (active) | 96.5
31 | CCOC(=O)CN(C#N)c1nc(N(C)C)nc(N(C)C)n1 | 98.5% (active) | 98.9
32 | CCOc1cccc(N2C(=O)CC(SC(N)=NN=C(C)c3ccc(Cl)s3)C2=O)c1 (configuration not stated) | 6.46% (inactive) | -10.4
33 | O=C(C1CCN(c2nnc(-n3cccc3)s2)CC1)N1CCN(c2cccc(C(F)(F)F)c2)CC1 | 68.1% (active) | 27.8
34 | Cc1cc(-c2csc(Nc3ccc(S(N)(=O)=O)cc3)n2)ccc1F | 12% (inactive) | 9.99
35 | Cc1ccc2sc(N(CCCn3ccnc3)C(=O)c3cccs3)nc2c1C | 98.3% (active) | 99.1
36 | CCc1ccc(Oc2nc([N+](=O)[O-])nn2C)cc1 | 98% (active) | 95.4
37 | O=C(CCc1ccccc1)Nc1nnc(-c2ccc(Cl)s2)o1 | 10% (inactive) | 26.7
38 | C=CCOC(=O)COc1ccc2c(C)c(-c3ccccc3)c(=O)oc2c1 | 71.8% (active) | 92.5
39 | Cc1cccc(NC(=O)c2cc(-c3cccs3)nc3ccccc23)n1 | 8.52% (inactive) | 22.7
40 | CCCCC(=O)Nc1nnc(-c2ccc(Cl)s2)o1 | 0.12% (inactive) | 19.7
41 | Cc1ccc(-c2nnc(NC(=O)c3cc4ccccc4oc3=O)o2)c(C)c1 | 80.8% (active) | 88.6
42 | Cc1c(C)n2c3c(=O)[nH]c(=O)n(C)c3nc2n1-c1ccccc1O | 97.2% (active) | 92.8
43 | Fc1ccc(Nc2nc(-c3ccccn3)cs2)cc1 | 93.9% (active) | 94.1
44 | Cc1ccc(NC(=S)c2ccccn2)cc1 | 101% (active) | 101
45 | CCOC(=O)COc1cc2oc(=O)cc(CC)c2cc1Cl | 6.17% (inactive) | 26.9
46 | O=C(Nc1nnc(-c2ccc3c(c2)CCCC3)o1)c1ccc(Cl)s1 | 95.5% (active) | 90.6

Row | SMILES | inhibition [1] | inhibition [2] [%]
47 | CCOC(=O)CNC(=O)CSc1nc(-c2ccccc2)ns1 | 85.8% (active) | 65.5
48 | O=C(CSc1nnc(CNc2cccc(Cl)c2)o1)OC1CCCCC1 | 68.9% (active) | 81.6
49 | CCOC(=O)COc1ccc(S(=O)(=O)Nc2ccc(C)c(C)c2)cc1 | -1.13% (inactive) | 22
50 | CCCCOc1cccc(C(=O)Nc2nnc(-c3ccc(C)cc3C)o2)c1 | 92.2% (active) | 77.5
51 | CCOC(=O)c1ccc2nc(C)cc(Nc3ccc(N4CCCCC4)cc3)c2c1 | 100% (active) | 100
52 | CCN(CC)CCn1c(=N)n(CC(O)COc2ccc(Cl)cc2Cl)c2ccccc21 (configuration not stated) | 100% (active) | 98
53 | CSc1ccc(C(CC(=O)c2ccccc2)Nc2ccc(F)cc2)cc1 (configuration not stated) | 19.6% (inactive) | 21.6
54 | Cc1ccc(C)c(-c2nnc(NC(=O)C3CC3)o2)c1 | 51.8% (active) | 83.4
55 | Cc1ccc2c(C)nc(Nc3nc(CSc4nc5ccccc5s4)cc(=O)[nH]3)nc2c1 | -4.65% (inactive) | -12.8
56 | COC(=O)COc1ccc(NC(=O)c2ccccc2I)cc1 | 61.7% (active) | 81.3
57 | COc1cc(C(=O)Nc2sc3c(c2C(N)=O)CCCC3)c(Br)c(OC)c1OC | 27.3% (inactive) | 4.82
58 | CCCOc1ccc(Nc2cc(C)nc3ccc(Cl)cc23)cc1 | 101% (active) | 101
59 | CC1(C)C=Cc2c(nc3ccccc3c2NCc2ccccc2)C1 | 16.7% (active) | 35.8
60 | Clc1ccc(OCCCCCn2ccnc2)c(Cl)c1 | 100% (active) | 99.3
61 | Cc1nnc(NC(=O)c2ccc3ccccc3c2)o1 | 98.3% (active) | 99.1
62 | COc1cccc(N2CCN(Cc3nc(N)nc(Nc4ccc(C)c(Cl)c4)n3)CC2)c1 | 9.68% (inactive) | 23.6
63 | COc1cccc(OCC(=O)c2ccc(Br)cc2)c1 | -3.18% (inactive) | -10.7
64 | CC(C)(C)c1ccc(C(=O)Nc2nc3ccccc3[nH]2)cc1 | 65.8% (active) | 86.5
65 | CCOC(=O)CSc1nc(C#N)c(SCC(=O)OCC)s1 | 31.4% (active) | 80.2
66 | COc1ccc(-c2csc(-c3ccc(OC)c(OC)c3)n2)cc1C | 1.2% (inactive) | -8.81
67 | CN(C)C(=S)Nc1nc2ccccc2s1 | 99.7% (active) | 99.8
68 | COc1ccc(Cc2nn3c(-c4ccccc4)nnc3s2)cc1 | 100% (active) | 100
69 | CCOc1ccccc1NC(=O)CSc1nc2ccc(NC(=O)c3ccccc3Cl)cc2s1 | -3.22% (inactive) | -11.8

Row | SMILES | inhibition [1] | inhibition [2] [%]
70 | CCn1c(Sc2ncnc3ccccc23)nc2ccccc21 | 33.7% (active) | 57.9
71 | Cc1cc(NC(=O)c2ccc([N+](=O)[O-])o2)c(C)cc1I | 88% (active) | 92
72 | COC(=O)COc1ccc(NC(=O)c2ccccc2C)cc1 | 83.1% (active) | 93.5
73 | CCOC(=O)c1c(-c2ccc(C)o2)csc1NC(=S)NC(=O)N(C)C | 2.65% (inactive) | -1.32
74 | Cc1ccc(Nc2ccc(-n3ccnc3)nn2)cc1Cl | 42% (active) | 27.3
75 | COc1ccc(NC(=O)c2ccc(C#CC(C)(C)O)s2)cc1 | 58.8% (active) | 31.9
76 | Cc1ccc(-c2nnc3sc(CCc4ccccc4)nn23)cc1 | 100% (active) | 100
77 | CC(=O)N1CCN(c2ccc(NC(=S)NC(=O)c3cc4ccccc4o3)cc2)CC1 | 3.83% (inactive) | -6.94
78 | CC(C)(C)c1ccc(OCCn2c(N)nc3ccccc32)cc1 | 70.4% (active) | 90.4
79 | COc1cc(C(=O)Nc2sc3c(c2C(=O)NCC2CCCO2)CCC3)cc(OC)c1OC (configuration not stated) | -3.52% (inactive) | -31.7
80 | O=C(NCc1cccs1)c1cc2n(n1)C(C(F)(F)F)CC(c1ccc3c(c1)OCO3)N2 (configuration not stated) | 2.08% (inactive) | -5.24
81 | CCOC(=O)COc1ccc(S(=O)(=O)Nc2c(C)cccc2CC)cc1 | 53% (active) | 92.2
82 | COC(=O)C(C)Oc1ccc(-c2nccc(-c3cccs3)n2)cc1 (configuration not stated) | 43.6% (active) | 69.4
83 | CN(C)c1ccc(Nc2ncnc3ccc(Br)cc23)cc1 | 100% (active) | 99.4
84 | CNc1nc(N2CCc3ccccc32)ncc1F | 100% (active) | 99.7
85 | CCOC(=O)COc1ccc2c(=O)c(-c3ccccc3OC)coc2c1 | 10.9% (inactive) | 27
86 | O=C(Oc1ccccc1Cl)c1ccc(N2CCOCC2)c([N+](=O)[O-])c1 | 0.0336% (inactive) | 13.4
87 | COc1ccc(OC)c(NC(=O)c2cc3cc(Br)ccc3oc2=O)c1 | 9.39% (active) | 46.5
88 | COC(=O)CSc1ccc(C#N)c(SCC(=O)OC)c1 | -1.74% (active) | 42.7
89 | O=C(Nc1ncnc2sc3c(c12)CCCC3)c1ccc(F)cc1 | 26.6% (active) | 61.8
90 | O=C(NCCc1ccc(Cl)cc1)C1CCC(CNc2c(N3CCCCC3)c(=O)c2=O)CC1 (configuration not stated) | 96.1% (active) | 90
91 | O=c1oc(-c2ccccc2)cc(Cl)c1Cl | 61.6% (active) | 74
